Sfp inh: blocks B. subtilis Sfp PPTase activity; Biochemical Sfp PPTase activity, qHTS; Potency, µM, without a hit: largest response in the series, negative = inhibition, actives largely listed as inhibitors; 3.5% of 310,000 active; AID 1490;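 also: the enzyme is Sfp with the accession as filed and its product quenches rhodamine fluorescence; potency is read from the fitted curve at half-maximal effect; 0% = enzyme reaction without inhibitor and -100% = no enzyme wells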
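Step 1, compound plus 15 nM Sfp-PPTase, 15 min, room temperature. Step 2, add rhodamine-CoA (5 uM) and BHQ-2-YbbR (12.5 uM). Step 3, read 525/598 nm fluorescence at 0 and 30 min.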
TCR act: T cell receptor activation; primary human leukocytes, anti-CD3, IL-2 HTRF, 48 h; Potency, µM (doses to about 9.22 µM), without a hit: at the highest dose activation of IL-2 secretion, actives largely listed as activators; 330,000 tested, under 10 active; AID 504894; also: % of control where 0% means no effect
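HTRF read-out of IL-2 secretion: europium cryptate donor excited at 320nm, d2 acceptor emission at 665nm. Cells were primary human leukocytes incubated 48 hr with compounds and a-CD3 beads, supplying TCR signal only.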
ClpP mod: qHTS Assay for Activators of ClpP | ATP-dependent Clp protease proteolytic subunit (Bacillus subtilis (strain 168)), P80244 | purified B. subtilis ClpP, FRET peptide cleavage, 20 min | Potency, µM (doses to about 57.5 µM), without a hit: top-dose activity change, negative = active | 1.9% of 340,000 active | AID 651965, 2013; active = well fitted falling curve with a large enough effect; inconclusive = small, poorly fitted or top-dose-only effect; inactive = no such curve, though single readings can be large or run the other way; also: potency is read from the fitted curve at half-maximal effect; the source files actives as falling curves though it sought activators and does not explain the sign; nearly all actives have a fitted effect of over 65% in size
Target sequence (P80244 whole entry, looked up): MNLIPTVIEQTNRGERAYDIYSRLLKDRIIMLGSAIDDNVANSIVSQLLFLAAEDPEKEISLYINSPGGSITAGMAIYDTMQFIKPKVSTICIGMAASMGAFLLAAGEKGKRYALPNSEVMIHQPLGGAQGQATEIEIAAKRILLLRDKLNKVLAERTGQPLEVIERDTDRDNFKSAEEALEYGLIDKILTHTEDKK
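FRET quenching reversal measured ClpP activation: 10 microg/mL B. subtilis ClpP at pH 8 with the FRET-FV decapeptide, read at 430 nm after 320 nm excitation. The 20-min minus 0-min signal was scaled between DMSO/no-enzyme wells and ADEP (5.8 microM final).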
uPA surface inh: inhibitors of cell surface uPA generation. cell surface uPA generation assay, qHTS. Potency, µM (top dose mostly 38.3 µM), inactives show top-dose activity change, negative = inhibition, usual class: inhibitors. 0.31% of 330,000 active; active = well fitted inhibition curve with a large enough effect; inconclusive = small, poorly fitted or top-dose-only effect; inactive = no such curve, though single readings can be large or run the other way; tested in mouse RAW 264.7 cells; also: potency is read from the fitted curve at half-maximal effect; % is scaled to controls: 0 for no effect and ±100 for the full control effect; nearly all actives have a fitted effect of over 55% in size
* hit, by the source's call; ? = inconclusive; . = not tested or not shown; [ ] = dose if it differs, or a comment. In the library only some 4.2% were active in any assay of this set; here they are far more common. Unless noted, calls follow the shape of the dose curve; as a rule, active = well fitted curve in the direction sought with a large enough effect; inconclusive = small, poorly fitted or top-dose-only effect, or another doubt; inactive = no such curve, though single readings can be large; an effect the other way counts as inactive or inconclusive.

SMILES	Sfp inh	TCR act	ClpP mod	uPA surface inh
CCOC(=O)/C=C/C(=O)OCC(=O)Nc1ccc(OC)c(Cl)c1	-8%	0%[46.1 µM]	2%	?
COC(=O)C1N2C(=O)N(C)[C@H](C(=O)OC)[C@H]2SC1(C)C (stereo partly drawn)	.	.	2%	.
O=C1C=C(c2ccc(Cl)c(C(F)(F)F)c2)C[C@@H](c2ccc3c(c2)OCO3)C1	.	0%	-5%	7%
Cc1ccc(CNC(=O)c2sc3nc(C)cc(C)c3c2-n2cccc2)cc1	.	.	-3%	.
COc1ccccc1CN1CC(C(=O)NCc2cc(F)cc(C(F)(F)F)c2)CCC1=O (stereo not drawn)	5%	-4%	-1%	-4%
COC(=O)c1c(NC(=O)CN2CCN(C(=O)c3ccco3)CC2)c2cc(C)ccc2n1C	-4%	.	-30%	0%
CCOC(=O)C1CCCCN1Cc1ccc(OC)c(OC)c1 (stereo not drawn)	-13%	3%	.	-4%
CCCn1c(-c2ccc(F)cc2)nc2c(NC3CC4CCC(C3)N4C)nc(C)nc21 (stereo not drawn)	14%	.	.	.
O=C(O)CN(CC(=O)O)c1ccccc1OCCOc1ccccc1N(CC(=O)O)CC(=O)O	17%	.	.	.
CN1C(=O)C(=C2CCCCCC2)SC1=S	56µM*	3%	1%	7%
C[C@@H]1[C@H](c2ccccc2)OCCS(=O)(=O)N1Cc1ccc(Cl)cc1	.	.	1%	.
CN(C(=O)OC(C)(C)C)c1ccc(-c2nc3ccccc3s2)cc1	.	-5%	.	2µM*
Cc1cc(C)n(-c2nc3ccccc3nc2Nc2ccc(Cl)cc2Cl)n1	.	.	-1%	.
COc1cc(-c2ccno2)ccc1S(=O)(=O)N1CCN(c2ccc(F)cc2)CC1	.	.	0%	.
O=C(CN1C(=O)NC2(CCCC2)C1=O)NCCN1C(=O)S/C(=C\c2ccccc2F)C1=O	.	.	32µM*	2%
N#CC1=C(S)N(c2ccccc2)C(c2ccc(-c3ccc(Cl)c(Cl)c3)o2)NC1=O (stereo not drawn)	35µM*	1%	-9%	11%
Cc1ccc(SCC(=O)NC(=O)NCCC(C)C)c(C)c1	26%	5%	-1%	-1%
COc1cccc(CN(C)C(=O)c2cc(-c3cccs3)nc3ccccc23)c1	13%	-3%	32µM*	-2%
S=c1[nH]nc(-c2ccccn2)n1/N=C/c1cccc(Cl)c1	1%	9%	.	0%
Cc1cccc2c1c(N=NC(N)=S)c(O)n2C1OC(CO)C(O)C(O)C1O (stereo not drawn)	50µM*	3%	1%	3%
Cc1cccn2c(=O)c3cc(C(=O)NC4CCCCC4)c(=N)n(Cc4ccccc4)c3nc12	28µM*	4%	3%	-4%
Cc1ccc(S(=O)(=O)c2c(N)n(-c3ccccc3)c3nc4ccccc4nc23)cc1	2%	-7%[46.1 µM]	.	6%
O=c1cc(CSc2ncn[nH]2)[nH]c2c(Cl)cccc12	.	.	0%	.
CCCCNC(=O)CN1C(=O)c2c(c3ccccc3n2C)C1c1ccc(OC)cc1 (stereo not drawn)	.	.	32µM*	.
N#Cc1c(N)sc2c1CCCCCC2	40µM*	4%	-2%	.
SMILES	Sfp inh	TCR act	ClpP mod	uPA surface inh
Cc1cc(C)n(CC(=O)N/N=C/c2ccccn2)n1	18µM*	1%[46.1 µM]	-1%	4%
O=C(O)C(=O)/C(=C\c1ccc([N+](=O)[O-])cc1)c1ccc2ccccc2n1	45µM*	-1%	-1%	-4%
CCOC(=O)C1CCCCN1Cc1ccc(F)c(Br)c1 (stereo not drawn)	63µM*	16%	-1%	0%
N#CC1=C2SCN(Cc3ccccc3)CN2C(=O)CC1c1cccs1 (stereo not drawn)	1.1µM*	-10%	-1%	-5%
CCCCc1cc(=O)oc2cc(C)cc(OCC(=O)NCC3CCC(C(=O)O)CC3)c12 (stereo not drawn)	13%	-7%	5%	0%
CCCCn1c(N)c(N(CC(C)C)C(=O)c2ccc(N3C(=O)CCC3=O)cc2)c(=O)[nH]c1=O	.	0%	-3%	-1%
Cc1ccc(C)c(S(=O)(=O)N2CCN(CC(=O)N3CCc4ccccc4C3)CC2)c1	56µM*	-3%	0%	-1%
COc1ccc2nc(C)cc(N/N=C/c3cccc(OC)c3O)c2c1	?	3%	.	7%
O=C(CNC(=O)c1ccccc1)NCC(=O)OCC(=O)c1ccc2ccccc2c1	.	.	2%	.
CCN(CC)S(=O)(=O)c1ccc(O)c(NC(=O)c2cc(-c3cc(OC)c(OC)c(OC)c3)nc3ccccc23)c1	45µM*	-3%	.	3%
CN1C=CC=C/C1=C1\SC(=S)N(c2ccccc2)C1=O	25µM*	11%	0%	2%
CCNC(=S)NNC(=O)CCn1c2ccccc2c2ccccc21	26%	0%	?	-1%

Source: PubChem
